From the supplement of paper PMC11732987, “Enantioselective OTUD7B fragment discovery through chemoproteomics screening and high-throughput optimisation” (Communications Chemistry, 2025)

What was measured:
Assay in all cases: log2 ratio of Biotin-Ahx-Ub-VS probe labelling (fragment/DMSO); higher = less target engagement (more negative = stronger competition), active = hit call of the paper (q ≤ 0.05, log2 ratio ≤ -1)
Details in all cases: compound concentration: 200 uM; treatment time: 3 h
USP19 = target: T1, USP19 (UniProt O94966)
T1 sequence (whole entry): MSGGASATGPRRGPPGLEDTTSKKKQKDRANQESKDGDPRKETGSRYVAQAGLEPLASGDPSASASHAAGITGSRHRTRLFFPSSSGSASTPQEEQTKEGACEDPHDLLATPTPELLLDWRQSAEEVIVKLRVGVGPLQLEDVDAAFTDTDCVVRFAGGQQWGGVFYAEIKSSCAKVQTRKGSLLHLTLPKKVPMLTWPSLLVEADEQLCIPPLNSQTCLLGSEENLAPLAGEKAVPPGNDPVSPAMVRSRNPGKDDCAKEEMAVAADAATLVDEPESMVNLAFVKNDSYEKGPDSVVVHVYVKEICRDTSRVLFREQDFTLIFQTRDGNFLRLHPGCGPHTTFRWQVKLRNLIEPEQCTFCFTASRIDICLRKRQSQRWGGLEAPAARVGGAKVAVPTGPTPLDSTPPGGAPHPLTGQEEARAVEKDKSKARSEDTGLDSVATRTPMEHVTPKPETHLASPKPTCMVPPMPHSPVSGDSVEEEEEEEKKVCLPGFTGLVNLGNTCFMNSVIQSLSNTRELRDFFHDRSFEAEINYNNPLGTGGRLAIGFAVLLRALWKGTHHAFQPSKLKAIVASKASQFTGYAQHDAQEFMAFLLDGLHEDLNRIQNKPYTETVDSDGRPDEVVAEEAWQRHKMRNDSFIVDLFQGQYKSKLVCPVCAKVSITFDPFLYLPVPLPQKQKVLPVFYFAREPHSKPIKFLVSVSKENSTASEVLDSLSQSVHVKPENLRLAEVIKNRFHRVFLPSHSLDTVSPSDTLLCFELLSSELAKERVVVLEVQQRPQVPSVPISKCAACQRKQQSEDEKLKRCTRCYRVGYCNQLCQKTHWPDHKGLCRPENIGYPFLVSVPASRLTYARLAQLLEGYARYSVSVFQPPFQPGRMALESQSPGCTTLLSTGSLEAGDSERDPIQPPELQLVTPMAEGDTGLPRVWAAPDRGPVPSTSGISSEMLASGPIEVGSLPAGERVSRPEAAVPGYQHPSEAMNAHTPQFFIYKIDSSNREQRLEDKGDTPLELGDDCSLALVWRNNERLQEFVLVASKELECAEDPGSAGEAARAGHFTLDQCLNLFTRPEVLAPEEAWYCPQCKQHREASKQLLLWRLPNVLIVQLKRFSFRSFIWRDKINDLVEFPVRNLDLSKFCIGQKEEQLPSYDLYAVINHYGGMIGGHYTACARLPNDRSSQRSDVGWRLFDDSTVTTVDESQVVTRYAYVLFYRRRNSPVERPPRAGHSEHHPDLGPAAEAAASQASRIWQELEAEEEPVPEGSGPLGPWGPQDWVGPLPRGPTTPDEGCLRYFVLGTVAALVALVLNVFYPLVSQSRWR
Summary of the method: (§1)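 HEK293T lysate, 495 µg per sample in Tris/CHAPS/IGEPAL buffer with protease inhibitors, was treated in triplicate with fragment at 200 µM or vehicle for 3 h and then with Biotin-Ahx-Ub-VS at 0.5 µM final for 1 h. Labelled DUBs were NeutrAvidin-enriched, digested with LysC and trypsin, and run by diaPASEF LC-MS/MS. Spectronaut label-free quantities were global-median-normalised, and values are average log2 fragment/vehicle ratios by unpaired t-test on proteins with ≥2 unique peptides.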

USP22 = target: T2, USP22 (UniProt Q9UPT9)
T2 sequence (whole entry): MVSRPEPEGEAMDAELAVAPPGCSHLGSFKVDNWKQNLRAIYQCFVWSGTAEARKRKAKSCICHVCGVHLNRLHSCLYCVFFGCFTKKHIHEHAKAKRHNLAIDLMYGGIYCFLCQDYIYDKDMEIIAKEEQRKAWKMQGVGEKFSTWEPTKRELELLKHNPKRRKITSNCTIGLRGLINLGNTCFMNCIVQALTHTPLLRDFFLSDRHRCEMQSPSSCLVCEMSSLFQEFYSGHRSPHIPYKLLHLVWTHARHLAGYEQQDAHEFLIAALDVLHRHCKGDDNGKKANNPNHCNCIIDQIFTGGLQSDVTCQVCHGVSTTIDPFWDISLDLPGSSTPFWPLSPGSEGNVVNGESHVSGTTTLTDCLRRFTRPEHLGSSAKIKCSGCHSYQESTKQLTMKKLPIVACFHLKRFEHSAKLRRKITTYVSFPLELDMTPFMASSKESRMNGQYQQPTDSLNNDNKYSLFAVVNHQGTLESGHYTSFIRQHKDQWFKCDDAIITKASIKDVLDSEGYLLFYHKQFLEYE
Summary of the method: as §1

USP24 = USP24 (UniProt Q9UPU5)
USP24, sequence (Q9UPU5 whole entry): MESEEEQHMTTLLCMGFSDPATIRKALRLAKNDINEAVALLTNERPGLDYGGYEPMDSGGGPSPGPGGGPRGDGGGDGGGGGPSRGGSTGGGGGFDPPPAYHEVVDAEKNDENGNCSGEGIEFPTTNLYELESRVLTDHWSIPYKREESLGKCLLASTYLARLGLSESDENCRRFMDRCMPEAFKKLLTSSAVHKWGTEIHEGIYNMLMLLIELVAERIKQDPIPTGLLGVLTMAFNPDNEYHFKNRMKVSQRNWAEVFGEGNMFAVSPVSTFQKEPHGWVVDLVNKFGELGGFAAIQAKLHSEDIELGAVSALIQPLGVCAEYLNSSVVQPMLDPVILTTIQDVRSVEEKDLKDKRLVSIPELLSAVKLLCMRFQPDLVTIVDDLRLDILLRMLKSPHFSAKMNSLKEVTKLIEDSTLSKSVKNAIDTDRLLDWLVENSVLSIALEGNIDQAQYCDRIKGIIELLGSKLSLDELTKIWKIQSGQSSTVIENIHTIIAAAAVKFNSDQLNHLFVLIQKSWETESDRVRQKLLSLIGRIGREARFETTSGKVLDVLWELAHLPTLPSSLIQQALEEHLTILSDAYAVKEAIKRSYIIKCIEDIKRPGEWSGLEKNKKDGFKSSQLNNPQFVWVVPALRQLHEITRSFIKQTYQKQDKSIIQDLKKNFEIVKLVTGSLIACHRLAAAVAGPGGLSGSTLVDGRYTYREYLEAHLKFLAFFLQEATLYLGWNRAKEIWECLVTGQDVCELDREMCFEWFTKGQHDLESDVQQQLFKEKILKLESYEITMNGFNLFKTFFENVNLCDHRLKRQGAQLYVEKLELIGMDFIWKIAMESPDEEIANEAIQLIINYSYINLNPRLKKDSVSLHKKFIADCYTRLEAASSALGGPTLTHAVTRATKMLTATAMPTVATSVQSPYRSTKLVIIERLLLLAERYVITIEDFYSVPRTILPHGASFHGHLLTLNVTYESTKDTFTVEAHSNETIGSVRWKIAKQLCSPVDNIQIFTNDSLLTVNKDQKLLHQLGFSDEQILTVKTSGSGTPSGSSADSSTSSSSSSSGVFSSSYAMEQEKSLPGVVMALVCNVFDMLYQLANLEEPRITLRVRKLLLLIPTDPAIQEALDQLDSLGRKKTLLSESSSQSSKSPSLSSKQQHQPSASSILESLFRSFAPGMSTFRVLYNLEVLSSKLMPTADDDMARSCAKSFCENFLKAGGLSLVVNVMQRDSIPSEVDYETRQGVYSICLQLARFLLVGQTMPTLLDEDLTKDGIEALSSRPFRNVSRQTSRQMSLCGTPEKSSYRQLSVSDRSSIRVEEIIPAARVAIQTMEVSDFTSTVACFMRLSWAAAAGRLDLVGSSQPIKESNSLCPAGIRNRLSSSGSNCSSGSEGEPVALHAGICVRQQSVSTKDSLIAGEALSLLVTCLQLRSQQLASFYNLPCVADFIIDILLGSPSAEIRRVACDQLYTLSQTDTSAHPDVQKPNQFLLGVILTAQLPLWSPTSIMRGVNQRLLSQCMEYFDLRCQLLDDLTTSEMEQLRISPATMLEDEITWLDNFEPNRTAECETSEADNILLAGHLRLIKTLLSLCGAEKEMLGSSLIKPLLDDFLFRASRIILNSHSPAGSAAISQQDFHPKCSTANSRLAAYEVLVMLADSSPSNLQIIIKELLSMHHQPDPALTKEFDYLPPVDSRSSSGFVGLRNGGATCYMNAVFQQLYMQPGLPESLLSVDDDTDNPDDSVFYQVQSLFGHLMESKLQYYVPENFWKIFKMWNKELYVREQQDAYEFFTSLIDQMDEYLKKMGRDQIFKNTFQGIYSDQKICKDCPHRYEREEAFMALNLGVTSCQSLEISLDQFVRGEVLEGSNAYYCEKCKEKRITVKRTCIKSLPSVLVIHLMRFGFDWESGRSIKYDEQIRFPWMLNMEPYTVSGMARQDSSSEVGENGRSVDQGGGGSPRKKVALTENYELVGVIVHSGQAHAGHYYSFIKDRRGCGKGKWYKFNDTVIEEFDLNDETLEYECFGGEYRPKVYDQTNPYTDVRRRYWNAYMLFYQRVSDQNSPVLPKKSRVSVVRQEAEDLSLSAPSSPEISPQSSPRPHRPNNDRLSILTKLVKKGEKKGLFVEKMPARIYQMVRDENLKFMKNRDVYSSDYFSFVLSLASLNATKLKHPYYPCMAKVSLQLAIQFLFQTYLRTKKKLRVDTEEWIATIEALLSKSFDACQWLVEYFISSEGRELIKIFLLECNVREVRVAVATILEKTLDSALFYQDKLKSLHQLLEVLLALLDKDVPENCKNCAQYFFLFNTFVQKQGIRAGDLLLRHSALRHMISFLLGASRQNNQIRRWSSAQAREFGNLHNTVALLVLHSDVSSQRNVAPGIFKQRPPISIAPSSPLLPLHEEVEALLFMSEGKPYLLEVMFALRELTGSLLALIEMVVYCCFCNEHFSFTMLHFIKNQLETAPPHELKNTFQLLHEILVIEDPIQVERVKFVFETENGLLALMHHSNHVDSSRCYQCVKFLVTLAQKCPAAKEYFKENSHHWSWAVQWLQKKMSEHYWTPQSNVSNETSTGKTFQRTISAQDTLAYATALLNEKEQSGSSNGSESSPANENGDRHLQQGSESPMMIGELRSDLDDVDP
Summary of the method: as §1

USP25 = target: T3, USP25 (UniProt Q9UHP3)
T3 sequence (whole entry): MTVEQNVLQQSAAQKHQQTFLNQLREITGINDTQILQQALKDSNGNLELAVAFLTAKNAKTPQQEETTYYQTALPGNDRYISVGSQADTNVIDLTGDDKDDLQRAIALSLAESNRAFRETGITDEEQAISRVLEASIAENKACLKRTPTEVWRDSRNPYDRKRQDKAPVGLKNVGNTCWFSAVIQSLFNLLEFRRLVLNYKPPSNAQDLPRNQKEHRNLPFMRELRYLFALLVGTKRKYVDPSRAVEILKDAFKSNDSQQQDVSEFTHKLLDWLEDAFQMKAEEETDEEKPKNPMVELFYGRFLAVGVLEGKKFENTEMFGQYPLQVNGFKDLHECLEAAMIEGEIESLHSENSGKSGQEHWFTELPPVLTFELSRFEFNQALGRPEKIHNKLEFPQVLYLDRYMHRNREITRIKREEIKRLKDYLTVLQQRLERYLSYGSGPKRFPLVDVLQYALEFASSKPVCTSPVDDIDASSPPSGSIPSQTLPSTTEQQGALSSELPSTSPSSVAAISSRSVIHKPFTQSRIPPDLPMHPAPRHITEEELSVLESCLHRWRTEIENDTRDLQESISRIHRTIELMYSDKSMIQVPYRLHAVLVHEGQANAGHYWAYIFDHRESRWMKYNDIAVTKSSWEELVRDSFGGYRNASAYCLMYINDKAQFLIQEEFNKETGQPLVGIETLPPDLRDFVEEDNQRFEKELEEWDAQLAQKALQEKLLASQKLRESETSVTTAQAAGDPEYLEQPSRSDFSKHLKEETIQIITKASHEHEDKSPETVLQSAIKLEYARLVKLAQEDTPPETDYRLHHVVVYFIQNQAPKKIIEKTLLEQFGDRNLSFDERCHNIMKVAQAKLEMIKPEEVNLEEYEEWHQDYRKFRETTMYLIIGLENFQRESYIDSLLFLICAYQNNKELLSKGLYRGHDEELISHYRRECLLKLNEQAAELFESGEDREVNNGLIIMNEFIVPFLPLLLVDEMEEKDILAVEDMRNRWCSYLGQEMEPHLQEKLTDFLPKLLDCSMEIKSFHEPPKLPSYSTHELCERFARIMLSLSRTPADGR
Summary of the method: as §1

USP28 = target: T4, USP28 (UniProt Q96RU2)
T4 sequence (whole entry): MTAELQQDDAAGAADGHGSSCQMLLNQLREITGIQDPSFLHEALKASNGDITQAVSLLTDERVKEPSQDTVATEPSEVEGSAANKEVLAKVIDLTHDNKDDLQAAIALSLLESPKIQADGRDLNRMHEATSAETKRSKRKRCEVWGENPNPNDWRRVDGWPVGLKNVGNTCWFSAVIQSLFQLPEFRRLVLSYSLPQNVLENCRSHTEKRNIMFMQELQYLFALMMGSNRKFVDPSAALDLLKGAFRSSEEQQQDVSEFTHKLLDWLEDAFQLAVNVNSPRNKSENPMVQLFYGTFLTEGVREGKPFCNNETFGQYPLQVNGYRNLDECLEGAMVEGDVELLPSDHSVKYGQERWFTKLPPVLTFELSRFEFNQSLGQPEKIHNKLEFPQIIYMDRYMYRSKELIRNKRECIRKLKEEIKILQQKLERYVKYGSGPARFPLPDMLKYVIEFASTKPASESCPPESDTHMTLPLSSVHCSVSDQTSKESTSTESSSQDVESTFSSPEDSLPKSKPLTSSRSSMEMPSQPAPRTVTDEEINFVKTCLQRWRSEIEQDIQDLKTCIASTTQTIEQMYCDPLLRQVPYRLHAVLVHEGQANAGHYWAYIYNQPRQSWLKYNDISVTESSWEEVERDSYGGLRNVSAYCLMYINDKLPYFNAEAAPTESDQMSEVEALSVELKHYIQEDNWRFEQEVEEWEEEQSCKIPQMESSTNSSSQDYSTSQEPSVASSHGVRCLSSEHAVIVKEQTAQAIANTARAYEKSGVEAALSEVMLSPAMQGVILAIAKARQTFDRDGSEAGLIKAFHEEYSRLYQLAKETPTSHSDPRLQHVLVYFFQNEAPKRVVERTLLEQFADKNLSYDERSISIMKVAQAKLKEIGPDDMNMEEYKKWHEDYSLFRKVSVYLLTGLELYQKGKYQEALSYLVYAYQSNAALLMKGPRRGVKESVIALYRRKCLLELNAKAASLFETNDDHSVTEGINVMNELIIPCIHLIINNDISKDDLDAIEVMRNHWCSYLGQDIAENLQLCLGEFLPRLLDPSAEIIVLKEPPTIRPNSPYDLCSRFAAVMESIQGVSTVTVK
Summary of the method: as §1

Measured: log2 ratio of Biotin-Ahx-Ub-VS probe labelling

Cl.O=C(CCl)N1CCn2cncc2C1
inactive: USP19 -0.443 | USP22 -0.0616 | USP24 -0.129 | USP25 -0.134 | USP28 -0.354
